“And” between values parts separate entries of the source, which are not always exact repeats. Equal entries are not always repeated. About 1,500 (2.5%) of roughly 59,000 compounds were called active. About 10% were inconclusive and are not listed. This excerpt belongs to a sample that is enriched for actives. A number with no mark means an inactive call. Calls come from the whole dose curve; as a rule, active = well fitted inhibition curve with a large enough effect; inconclusive = small, poorly fitted or top-dose-only effect; inactive = flat fitted curve, though single readings scatter.

Results on 56 compounds are retold here after PubChem BioAssay AID1645870 (National Center for Advancing Translational Sciences (NCATS), 2021).
Potency is the fitted concentration of half-maximal effect.

Sequence of N-terminal Xaa-Pro-Lys N-methyltransferase 1 (Homo sapiens) (Q9BV86 whole entry, looked up): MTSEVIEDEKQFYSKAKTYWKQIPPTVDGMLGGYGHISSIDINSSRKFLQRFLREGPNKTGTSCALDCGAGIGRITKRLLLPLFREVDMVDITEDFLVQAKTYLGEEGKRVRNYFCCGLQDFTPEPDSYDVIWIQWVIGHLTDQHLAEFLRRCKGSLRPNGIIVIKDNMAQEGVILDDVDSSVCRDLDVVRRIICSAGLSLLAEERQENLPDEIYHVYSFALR

The experiment concerns the target N-terminal Xaa-Pro-Lys N-methyltransferase 1 (Homo sapiens) (UniProt Q9BV86). Kind of experiment: Primary qHTS for Inhibitors of N-terminal methyltransferase 1 (NTMT1): MTaseGlo Assay.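 For activity change, negative = inhibition: plate controls were DMSO vehicle for no effect and no enzyme for full effect.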 Note: nearly all actives have a fitted effect of over 65% in size. To be noted: NTMT1 MTase-Glo SAH luminescence, purified enzyme; series mostly up to 114 µM; activity change, negative = inhibition: at the top concentration. From the text: Assay Submitter (PI): Rong Huang Ph.D.
Purdue University, West Lafayette, IN 47907
The N-terminal methytransferase 1 is the first methyltransferase that methylates protein alpha-N-amines and plays an important role in regulating cell mitosis, chromatin interactions and DNA repair. It is observed to be over-expressed in various cancer patient tissues like malignant melanoma and colorectal cancer tissues. Knockdown of NTMT1 in cancer cells causes cell mitotic defects and enhances sensitivity to DNA damaging chemotherapeutics. […] These critical cellular processes in which NTMT1 is implicated, coupled with emerging links to cellular dysfunction, strengthen the inference that NTMT1 is a compelling novel anticancer target. Progress have been made in understanding the molecular properties of NTMT1 and the biological consequences of protein alpha-N-terminal methylation, but there are no specific small molecule probes available for NTMT1 to fully characterize its MTase activity. To address this unmet need, a panel of assay is created and established to enable quantitative high-throughput screening (qHTS) for novel, potent, and selective small molecule NTMT1 inhibitors. Two orthogonal qHTS that use different reagents (ThioGlo vs. MTaseGlo) are developed for primary robotic screening against the NCATS chemical library of more than 400,000 small molecules. Identified inhibitors are reacquired, validated, and further characterized.
MTaseGlo Assay is a luminescence screen that measure the activity of methyltransferases based on the reaction product S-adenosyl homocysteine (SAH). The substrate SAM is converted to SAH upon enzyme activation. MTase-Glo reagent and detection solution convert SAH to ATP and measure the light from the luciferase reaction.
Materials: NTMT1 enzyme, substrate SPKRIA, control peptide RCC1-6 is provided by the Huang laboratory.
SEQUENCE No. (e.g., 1, 2, 3, etc.); […] (e.g., Cells, Incubation, Reagent, etc.); VALUE; DESCRIPTION
1; Enzyme; 3 uL; Dispense enzyme mixture (final concentrations of 125 nM NTMT1 and 100 uM SAM) into Greiner 1536-well white / solid bottom assay plate (Greiner Bio One, Monroe, NC).
2; Compounds; 23 nL; Compounds and controls were transferred via a Kalypsys Pin Tool (Wako USA) equipped with a 1536-slotted pin array (Wako Automation, Richmond, VA)
3; Incubation; 15 min; Incubate at room temperature
4; Substrate; 1 uL; Dispense 1 uL of substrate at final concentration of 1 uM. Buffer solution was dispensed in control wells. The assay plate was covered with metal lids.
5; Incubation; 30 min; Incubate at room temperature, protected from lights.
6; Reagent; 1 uL; Dispensed 5x MTase-Glo detection reagent (R) into the assay plate. The plate was covered with metal lids.
7; Incubation; 30 min; Incubate the assay plates at room temperature in the dark to allow for SAH to be converted to ADP.
8; Reagent; 5 uL; Dispense 5 uL of 1x MTase-Glo Detection Solution (R) to allow for ADP to be converted to ATP which was then detected with a luciferase reaction.
9; Centrifuge; 15 sec; Centrifuge the assay plate for 15 seconds at 1000 RPM.
10; Incubation; 30 min; Assay plates were incubation at room temperature in the dark.
11; Detection; Luminescence; Plates were read on ViewLux detector (PerkinElmer). Data were normalized to no-enzyme (0% activity) and no-inhibitor (DMSO; 100%) controls, and the resulting percent inhibition data were fitted to a 4-parameter Hill equation using GraphPad Prism.
Turning to `COc1cc2ncnc(Nc3cccc(Cl)c3F)c2cc1OC(=O)N1CCN(C)C[C@H]1C`, the Potency was 35.5 µM (active) and 39.8 µM (active).
`C[C@H](NC(=O)c1c(N)nn2cccnc12)c1cc2cccc(C#Cc3cnn(C)c3)c2c(=O)n1-c1ccccc1`: the “activity change, negative = inhibition” value was 8.45% [at 57.5 µM].
For `Cc1cc(C)cc(OC(C)C(=O)Nc2nc3c(s2)CCCC3)c1` (stereo unspecified), the “activity change, negative = inhibition” value is 5.1%.
In the case of `Cc1cccc(N2CCN(c3ccc(C(=O)O)cc3NC(=O)c3ccccc3F)CC2C)c1` (stereo unspecified), the Potency was 70.8 µM (active).
Turning to `COc1ccc(-c2nc3c(c(SCC(=O)Nc4ccc(C(=O)O)cc4)n2)Cc2ccccc2O3)cc1`, the Potency was 11.2 µM (active).
Regarding `O=C(Nc1nc(-c2ccccc2)cs1)c1ccccc1-n1cnnn1`, the “activity change, negative = inhibition” value is -8.17%.
`C=Cc1c(C)c2cc3nc(cc4[nH]c(cc5nc(cc1[nH]2)C(C)=C5CCC(=O)O)c(CCC(=O)OC)c4C)[C@@]1(C)C3=CC=C(C(=O)OC)[C@H]1C(=O)OC`: the Potency is 50.1 µM (active).
For the compound `O=C(NCc1nnc(C(=O)Nc2ccc(C(F)(F)F)cc2Cl)o1)c1ccccc1`, the “activity change, negative = inhibition” value was 2.02%.
Same read-out and setting: the figure for `CN1C(=O)[C@@H](NC(=O)c2n[nH]c(Cc3ccccc3)n2)COc2ccccc21` is 19.5%.
For `Cc1cc(Oc2ccc3nc(COc4ccc(CC5SC(=O)NC5=O)cc4)n(C)c3c2)cc(C)c1N` (stereo unspecified), the “activity change, negative = inhibition” value is -20.2%.
Turning to `O=C(Nc1ccc(Cl)c(Cl)c1)Nc1nnc(-c2ccc(F)cc2)s1`, the “activity change, negative = inhibition” value is 2.77% [at 57.5 µM].
Still for that read-out and setting: for `Oc1ccc(/C=C/c2c(F)cccc2F)c2cccnc12` the value was 8.34% [at 57.5 µM].
On the same count and under the same terms, the figure for `C=C1C[C@@H]2CC[C@@]34C[C@H]5O[C@H]6[C@@H](O3)[C@H]3O[C@H](CC[C@@H]3O[C@H]6[C@H]5O4)CC(=O)C[C@@H]3[C@@H](OC)[C@@H](C[C@H](O)CN)O[C@H]3C[C@H]3O[C@@H](CC[C@@H]1O2)C[C@@H](C)C3=C` is 19.2% [at 29.8 µM]; for `CN(C)CC(=O)NC1CCCc2c1cnn2-c1ccc(F)cc1F` (stereo unspecified) it is 16.2%; for `O=C(Nc1ccc(S(=O)(=O)N2CCC(c3nc4ccccc4s3)CC2)cc1)c1ccccc1F` it is 7.07%.
Same read-out and setting: the figure for `CCOC(=O)c1scc(-c2ccccc2)c1S(=O)(=O)Nc1ccccc1F` is 0.149%.
Turning to `COc1ccc(CC(=O)Nc2ccc(-c3nc4ccccc4s3)c(C)c2)cc1`, the “activity change, negative = inhibition” value was 1.27%.
Still for that read-out and setting: the figure for `CCCCc1nn2c(=O)cc(COC(=O)c3cccc(NC(=O)COc4ccccc4)c3)nc2s1` is 12.9%; for `Cc1c(Cl)cccc1NC(=O)N1CCN(C(=O)c2nsc3ccccc23)CC1` it is 4.51%; for `COc1cc2c(cc1OC)CN(CCc1ccc(-n3nnc(-c4cc(OC)c(OC)cc4NC(=O)c4cc(=O)c5ccccc5o4)n3)cc1)CC2` it is -7.78% [at 1.07 µM].
Still for that read-out and setting: for `CCOc1cc(C(C)(C)C)ccc1C1=N[C@@](C)(c2ccc(Cl)cc2)[C@@](C)(c2ccc(Cl)cc2)N1C(=O)N1CCN(CC(=O)N2CCOCC2)CC1` the value was 23.9% [at 57.5 µM].
Regarding `Nc1ccccc1N`, the Potency was 22.4 µM (active).
Turning to `Cc1ccc(-c2ccc(=O)n(CCNC(C)c3ccco3)n2)cc1` (stereo unspecified), the “activity change, negative = inhibition” value is -3.03%.
On to `COC(=O)c1ccc(NC(=O)CSc2n[nH]c(-c3ccccc3)n2)cc1`, for which the “activity change, negative = inhibition” value was 7.74%.
On the same count and under the same terms, for `COc1ccc(C2Nc3ccccc3C(=O)N2Cc2ccccc2)cc1COc1ccc(C(N)=O)cc1` (stereo unspecified) the value was 16% [at 57.5 µM].
Take `Cc1cc(N[S+](=O)([O-])c2ccc(NC(=O)Cc3ccc(F)c(C(F)(F)F)c3)cc2)no1`: the “activity change, negative = inhibition” value was 11.7%.
As to `Clc1cccc(-n2ncc3c(NCCc4ccccc4)ncnc32)c1`, the “activity change, negative = inhibition” value is -0.791%.
As for `O=C(CNC(=O)c1ccc(Cl)cc1Cl)OC(C(=O)Nc1cc(C(F)(F)F)ccc1Cl)c1ccccc1` (stereo unspecified), the “activity change, negative = inhibition” value is 14.1%.
Same read-out and setting: the figure for `CCOc1cc2[nH]c(=O)n(Cc3ccc(C(=O)NCCN(CC)CC)cc3)c(=O)c2cc1OCC` is 0.768%; for `O=C(Nc1ccc(S(=O)(=O)Nc2nccs2)cc1)C1CC(OCc2ccccc2)C1` (stereo unspecified) it is 3.69%; for `Cc1cccc(C(=O)Nc2ccc(S(=O)(=O)N3CCCCC3c3cccnc3)cc2)c1` (stereo unspecified) it is -6.08%.
Still for that read-out and setting: for `CCCN(CCC)CCCNC(=O)Cn1ncc2c3ccccc3n(Cc3ccccc3)c2c1=O` the value was -15.4%; for `CCn1c(=O)c2cc(C(=O)NCCc3ccc(Cl)cc3)sc2c2ccccc21`, 4.04%.
As to `CN1CC[C@H](c2c(O)cc(O)c3c(=O)cc(-c4ccccc4Cl)oc23)[C@H](O)C1`, the Potency is 31.6 µM (active).
Consider `CCCn1c(C)nc2c(NCCCCN(CC)CC)nc(C)nc21`, for which the “activity change, negative = inhibition” value was 0.827%.
`COc1ccc(C2Nc3ccccc3C(=O)N2Cc2cccs2)cc1COc1c(C)cccc1C` (stereo unspecified): the “activity change, negative = inhibition” value is 9.71%.
Same read-out and setting: the figure for `O=S1(=O)N=C(Oc2cccc(Br)c2)c2ccccc21` is -6.08%; for `O=C(CNC(=O)c1ccc(Cl)c(C(F)(F)F)c1)OC(C(=O)Nc1cc(C(F)(F)F)ccc1Cl)c1ccccc1` (stereo unspecified) it is 6.81%; for `CC1=C(C(=O)Nc2ccccc2C)C(c2ccccc2Br)N=C(Nc2nc3ccccc3o2)N1` (stereo unspecified) it is 10.4%.
Consider `Cc1cc(Nc2cc(C)c(C#N)c(NC(C)CCCC(C)(C)O)n2)n[nH]1` (stereo unspecified), for which the “activity change, negative = inhibition” value is -16.6%.
Turning to `N#CN1CCC(NS(=O)(=O)c2cccc(F)c2)C1` (stereo unspecified), the Potency result is “inactive”.
Still for that read-out and setting: for `COc1ccc(OCC(=O)Nc2cccc(C(=O)OCc3cc(=O)n4nc(C)sc4n3)c2)cc1` the value was 50.1 µM (active).
As for `O=C1CCc2cc(S(=O)(=O)Nc3cccc(Oc4ccccc4)c3)ccc2N1`, the “activity change, negative = inhibition” value was -1.41%.
Turning to `CCC(C(=O)Nc1cccc(Cl)c1C)n1nc(-c2ccc(C)cc2)ccc1=O` (stereo unspecified), the Potency is 79.4 µM (active).
As for `O=C(Cc1ccc(Cl)c(Cl)c1)Nc1ccc([S+](=O)([O-])Nc2cccc([N+](=O)[O-])c2)cc1`, the “activity change, negative = inhibition” value is 5.18%.
For the compound `O=C(C[C@H]1CC[C@@H](C(=O)Nc2ccc(S(=O)(=O)Nc3nccs3)cc2)C1)c1ccccc1`, the “activity change, negative = inhibition” value was -12.4%.
Still for that read-out and setting: the figure for `O=C(Nc1ccccn1)c1sc2ccc([N+](=O)[O-])cc2c1Cl` is 3.22%.
As to `CCOc1ccccc1NC(=O)CN1CCN(S(=O)(=O)c2ccc(Br)cc2)CC1`, the “activity change, negative = inhibition” value is -13.4%.
For the compound `O=[S+]([O-])(c1ccc(OC(F)(F)F)cc1)N1CCN([S+](=O)([O-])c2ccc3c(c2)OCCO3)CC1`, the Potency result was “inactive”.
With `COc1ccccc1-c1c[nH]c2ncc(-c3cncc(C(=O)N(C)C)c3)cc12`, the Potency is 39.8 µM (active).
As for `CC(C)(C)OC(=O)N1CCN(c2ccc(NCc3ccc4c(-c5ccc(F)cc5)cc(=O)oc4c3)cc2)CC1`, the “activity change, negative = inhibition” value was -18.2%.
On to `CCc1ccc(CNC(=O)c2cc3c(=O)n(CC)c4ccccc4c3s2)cc1`, for which the “activity change, negative = inhibition” value is -6.25%.
Regarding `COc1cccc(C(=O)NC2CCN(C#N)CC2)c1`, the “activity change, negative = inhibition” value is 12.7%.
Still for that read-out and setting: the figure for `Cc1sc(NC(=O)Cc2ccc3c(c2)OCO3)nc1-c1ccc2c(c1)CCN2` is 4.99%; for `NC(=O)C1CCN(c2ncc(-c3ccc(Cl)cc3)s2)CC1` it is 4.39%.
For the compound `O=S(=O)(c1ccc2c(c1)OCCO2)N1CCN(S(=O)(=O)c2cc(F)ccc2F)CC1`, the “activity change, negative = inhibition” value was 0.151%.
